Measured values reported in PubChem BioAssay (NCI).
This is part of a sample that, as a whole, favours compounds with a hit. Of some 79,000 tested, about 15% had one in any assay. A number with no mark means an inactive call. No stated cut-off is given here; in the data, active means growth inhibition above about 70%; inactive means the rest.

test: NCI Yeast Anticancer Drug Screen. Data for the rad50 strain (AID 155);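 further: 0% = growth of vehicle-only cultures of the same strain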; settings: S. cerevisiae rad50 strain growth inhibition; at 50.0 µM; active compounds read high
How it was run: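 Vehicle-treated cultures provide the reference for the growth inhibition reported for compound-exposed, repair-deficient yeast.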

| SMILES | growth inhibition [%] |
| --- | --- |
| CNC1=C(Sc2ccc(Cl)cc2)C(=O)c2ccccc2C1=O | -0.4 |
| COc1c(OC2OC(CO)C(O)C(O)C2O)cc2c(c1OC)-c1ccc(OC)c(=O)cc1C(NC(C)=O)CC2 (stereo not given) | 13.8 |
| NS(=O)(=O)c1ccc(N=C2C=CC(=O)C=C2)cc1 | 13.6 |
| Cc1cc(Cl)nc2ccc(Cc3ccc(Cl)cc3)cc12 | 16.7 |
| Cc1cc(N(CCC#N)CCC#N)ccc1/C=C(\NC(=O)/C=C/c1ccccc1)C(=O)N=[N+]=[N-] | -30.4 |
| CCCCCCn1c(=O)cc2n(c1=O)CCC2 | 30 |
| O=C(O)c1ccccc1-c1ccccc1C(=O)O | -3.95 |
| COC(=O)C1C(=C(c2ccccc2)c2ccccc2)C1c1ccccc1 (stereo not given) | -1.75 |
| O=C(CCc1ccccc1)NC(=S)Nc1cc(C(F)(F)F)ccc1Cl | 13.2 |
| COC1OCC(OS(C)(=O)=O)C(NC(C)=O)C1OS(C)(=O)=O (stereo not given) | -13.9 |
| CC(=O)OC/C=C(C)/C=C/C=C(C)/C=C/C1=C(C)CCCC1(C)C | -15.4 |
| C=CCN1C(=O)c2ccccc2S1(=O)=O | 8.2 |
| O=C(CN1CCOCC1)CC(O)(C(F)(F)F)C(F)(F)F | 0.35 |
| CC1(C)CC([N+](C)(C)CCCCCC[N+](C)(C)C2CC(C)(C)N(O)C(C)(C)C2)CC(C)(C)N1O | 3.6 |
| O=C1c2cc(Cl)ccc2-c2ccc(Cl)cc21 | 2.75 |
| CC(=C(C#N)C#N)c1ccccc1 | 11 |
| COc1ccc(NC(=O)NCc2ccc(C)c(C)c2)cc1 | -0.8 |
| CC(C)(C)C1CCC(O)(CSc2ccccc2)CC1 (stereo not given) | 6.7 |
| COc1cc(C(c2cc3c(cc2O)OCO3)n2ccnc2)cc(OC)c1OC (stereo not given) | -15.2 |
| CC(=N/NC(=S)NCCN1CCCC1)/C(C)=N\NC(=S)NCCN1CCCC1 | 50.6 |

| SMILES | growth inhibition [%] |
| --- | --- |
| COc1ccc(/C=C/C(=O)c2ccc(Br)cc2)cc1 | -33.4 |
| CCCCCCCCCC(C)=O | -9.8 |
| c1ccc(-c2c(-c3ccc4c(c3)CCCC4)c(-c3ccccc3)c3c(c2-c2ccccc2)-c2cccc4cccc-3c24)cc1 | -4.15 |
| O=c1c(SCc2ccccc2)c(N2CCOCC2)cnn1-c1ccccc1 | 28.4 |
| CC1=Nc2ccccc2NC2(C1)C(C1COC(C)(C)O1)OC1OC(C)(C)OC12 (stereo not given) | 9.95 |
| COc1ccc(-c2cc(-c3ccccc3)c(-c3ccccc3)nn2)cc1CN1CCOCC1 | 2.65 |
| O=C1CCCc2[nH]c3ccc(Cl)cc3c21 | -1.9 |
| Cc1cc(C)c2c(=O)cc(-c3cccc(F)c3)[nH]c2n1 | 1.35 |
| O=C(CN(Cc1ccccc1)Cc1ccccc1)C(O)C1OC(c2ccccc2)OCC1O (stereo not given) | 1.45 |
| CN1CC(=O)N2CCCCC2C(c2ccccc2)C1 (stereo not given) | -4.85 |
| O=C1C(N=Nc2ccccc2)Sc2nc3ccccc3n21 (stereo not given) | -16.1 |
| O=C(OC1OC(COCc2ccccc2)C(OCc2ccccc2)C1OCc1ccccc1)c1ccc([N+](=O)[O-])cc1 (stereo not given) | 25.2 |
| O=[N+]([O-])c1ccc(S(=O)(=O)N/N=C/c2ccco2)cc1 | 14.6 |
| CC1CN=C(N(Cc2ccccc2)C(=O)Nc2ccc(Cl)c(Cl)c2)S1 (stereo not given) | -4.25 |
| N#Cc1c2c(c(=O)n3c1[nH]c1ccccc13)CCCC2 | 16.2 |
| C/C(=C/CCl)[N+](=O)[O-] | 36.4 |
| C(=Nc1ccc2ccccc2c1)c1cccs1 | 1.6 |
| CSc1nc2cc(C)c(C)cc2[nH]1 | -5.1 |
| CC(C)(C)OC(=O)NCCNC(=O)OCc1ccccc1 | 4.25 |
| CC(=O)N1CCc2[nH]c3ccccc3c2CC1 | 10.9 |
